Source: PubChem BioAssay
RTF Ca sens act – cardiac RTF calcium sensitivity activators, primary screen, biochemical, IANBD-TnC fluorescence, EC20 calcium. AID 493008, 2010. Troponin I, cardiac muscle (Homo sapiens) + Troponin T, cardiac muscle (Homo sapiens) + …. 0.24% of 340,000 active. activation, % at 7.2 µM. IANBD-labeled TnC RTF fluorescence at EC20 calcium; 0% EC20 calcium, 100% full calcium;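 active = activation above the mean over all tested compounds plus 3 SD, cut at about 30% in these data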;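 note: rise in fluorescence read as greater calcium sensitivity of cardiac thin filaments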
Keap1 Nrf2 FP – Keap1-Nrf2 protein-protein interaction inhibitors, primary screen, biochemical, fluorescence polarization, single point; inhibition, % at 9.4 µM; AID 504523, 2011; Keap1 Kelch-Nrf2 peptide fluorescence polarization, 1536-well; 0.15% of 340,000 active; Kelch-like ECH-associated protein 1 (Homo sapiens), Q14145; in the data active = inhibition above about 12%;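 note: human Keap1 Kelch domain with fluorescein labeled Nrf2 9mer peptide probe; 0% = neutral control wells and 100% = peptide positive control; higher means more block of Keap1 binding to Nrf2 peptide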
LANA DNA inh – inhibitors of KSHV C-LANA binding to DNA, primary screen, biochemical, fluorescence polarization, FAM-LBS DNA, MBP-C-LANA, single point; Kaposi's sarcoma herpesvirus LANA C-terminal domain (residues 932-1162) DNA binding; inhibition, % at 9 µM; 0.078% of 340,000 active; AID 504423, 2011;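 active = highest replicate inhibition at or above 60% at 9 µM, even if other replicates fall short; inactive = all replicates below 60% inhibition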;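 note: 0% = neutral control wells and 100% = 4 µM acridine orange control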
eLon inh – inhibitors of E. coli Lon protease, primary screen, biochemical, fluorescence polarization; inhibition, % at 7.94 µM; 0.42% of 360,000 active; purified E. coli Lon protease; P0A9M0; AID 602123, 2011; in the data active = inhibition above about 13%, passing the limit was not always enough;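 note: 0% = enzyme with probe and DMSO and 100% = no enzyme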
EBV gp42 inh – Epstein-Barr virus gp42 inhibitors, primary screen, biochemical, uHTS, fluorescence polarization; Glycoprotein 42 (Epstein-Barr virus (strain AG876)), Q1HVG2; Fluorescence polarization binding assay, mP read-out; inhibition, % (tested at 21.74 µM); 0.42% of 220,000 active; in the data active = inhibition above about 50%
Target sequence (Q1HVG2 whole entry, looked up): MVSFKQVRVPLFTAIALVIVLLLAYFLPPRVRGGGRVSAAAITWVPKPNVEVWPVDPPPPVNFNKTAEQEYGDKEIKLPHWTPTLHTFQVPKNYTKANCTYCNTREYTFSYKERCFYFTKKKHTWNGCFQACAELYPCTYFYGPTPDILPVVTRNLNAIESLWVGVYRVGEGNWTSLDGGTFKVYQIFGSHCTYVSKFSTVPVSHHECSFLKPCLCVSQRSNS
RTF Ca sens inh – cardiac RTF calcium sensitivity inhibitors, primary screen, biochemical, IANBD-TnC fluorescence, EC70 calcium; Troponin I, cardiac muscle (Homo sapiens) + Troponin T, cardiac muscle (Homo sapiens) + …; IANBD-labeled cardiac RTF, Ca2+ fluorescence; inhibition, % at 7.15 µM; 0.12% of 340,000 active;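 active = inhibition above the mean inhibition of all tested compounds plus 3 SD, cut at about 17% in these data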;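 note: assay run at fixed EC70 calcium of 1.6 mM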
* hit, by the source's call; i = inactive; / = no result given. Rows were chosen to be rich in hits. Some 0.98% of all compounds tested hit in one or more screens of this group.

SMILES	RTF Ca sens act	Keap1 Nrf2 FP	LANA DNA inh	eLon inh	EBV gp42 inh	RTF Ca sens inh
CCc1ccccc1NC(=O)CSc1ccsc1[N+](=O)[O-]	2	0	0	-5	43	-2
CCN(CC)c1ccc(/C=C/C(=O)C2C(=O)C=C(C)OC2=O)cc1 (configuration not stated)	128*	-155	-31	-244	-75	-122
CCOc1ccc(/C=C2\CCCc3c2nc2ccccc2c3C(=O)O)cc1OC	767*	114*	148*	178*	/	i
CCSc1cc(N2CCCC2)nc(-c2ccccc2Cl)n1	-7	-1	0	3	60*	6
Cc1ccc(N=C2NC(=O)CS2)cc1	-11	-1	1	-4	-25	-2
CC(=O)Nc1cccc2c1C(=O)N(c1cccc(C)c1)C2=O	2	1	0	7	-21	-2
COc1cc(/C=C2\Oc3cc(O)ccc3C2=O)ccc1O	41*	-26	-12	-155	-56	-50
COc1ccc(Cn2cc(CN3CCOCC3)nn2)cc1	/	/	/	-1	/	/
CC1=C(C(N)=O)C(c2ccc(Br)cc2)n2nc(CCCO)nc2N1 (configuration not stated)	-2	-2	2	2	/	-3
CCN(CC)S(=O)(=O)c1ccc(C(=O)/C=C/c2ccc(-c3ccc([N+](=O)[O-])cc3)o2)cc1	7	-4	-2	-36	86*	-10
OCCCc1nc2n(n1)C(c1cccs1)C=C(c1ccc(Br)cc1)N2 (configuration not stated)	/	/	/	/	141*	/
CCOc1ccc(C2C=C(c3ccc(F)cc3)Nc3ncnn32)cc1 (configuration not stated)	-2	4	1	-4	53*	-4
CCN(C(=O)COC(=O)CCNS(=O)(=O)c1ccccc1F)c1c(N)n(Cc2ccccc2)c(=O)[nH]c1=O	-3	1	2	-2	/	-10
CC(C)c1ccccc1NC(=O)c1ccc2ncsc2c1	-6	-2	-1	5	/	-2
COc1cc(OC)cc(C(=O)NC(=S)N(Cc2ccccc2)C(C)C)c1	-2	-7	-3	6	/	-4
Cc1ccc(NC(=O)COC(=O)COc2cccc3c2OC(C)(C)C3)cc1S(=O)(=O)N1CCOCC1	-9	3	2	2	/	-2
O/C=c1\ccc2cccc3nc(C(F)(F)F)nc1c23	124*	-10	16	-88	/	-81
O=C1c2ccccc2C(=O)N1CC(O)Cn1nnc2ccccc21 (configuration not stated)	-1	1	-1	1	-21	-1
Cc1ccc(S(=O)(=O)Cc2nnnn2-c2ccccc2)cc1	-4	-4	1	-5	/	-10
N#C/C(=C(/O)c1ccc(Br)s1)c1nc2ccccc2[nH]1	-7	2	1	3	/	-6
CC1CC(C)(C)CC2(C1)NC(=O)N(CC(=O)N1CCN(S(=O)(=O)c3ccc(F)c(F)c3F)CC1)C2=O (configuration not stated)	0	-4	0	1	/	-12
CCCc1cc(=O)n(-c2nc3ccccc3s2)[nH]1	0	1	-2	2	69*	-2
CC(C(=O)Nc1ccc(C(=O)O)c(O)c1)N1C(=O)/C(=C\c2ccco2)SC1=S (configuration not stated)	-11	0	101*	-32	/	5
N#C/C(=C\c1ccc(O)cc1)C(=O)NCc1ccccc1	1	-2	0	8	/	-1
COc1ccc(OC)c(/C=C/c2nc3ccccc3[nH]c2=O)c1	72*	2	7	4	/	-103
SMILES	RTF Ca sens act	Keap1 Nrf2 FP	LANA DNA inh	eLon inh	EBV gp42 inh	RTF Ca sens inh
CC1(C)CC(=O)C=C(NNC(=O)c2cccnc2)C1	/	/	/	31	0	/
CC1CN(c2nc3ccccc3nc2C(C#N)C(=O)NCc2ccc3c(c2)OCO3)CC(C)O1 (configuration not stated)	0	-1	3	1	71*	-22
C=CCn1c(C)cc(C(=O)COC(=O)COc2ccccc2C#N)c1C	12	-2	0	1	90*	0
Cc1nn(C)c(C)c1S(=O)(=O)N(CC(=O)Nc1ccc2c(c1)OCO2)c1ccc(C(C)C)cc1	-6	1	1	16*	-20	0
CN(C(=O)c1ccc(NC(=O)Cc2ccc(NC(=O)C3CCCN(S(=O)(=O)c4cccc([N+](=O)[O-])c4)C3)cc2)cc1)C1CCCC1 (configuration not stated)	2	-6	-2	-5	/	-1
C#CCOCCOCCOCCNc1nc(N2CCN(C(=O)[C@H](CCC(=O)O)n3cc(CN)nn3)CC2)nc(N2CCN(C(=O)[C@H](CCCCN)n3cc([C@@H](N)CC(N)=O)nn3)CC2)n1	-10	-3	2	-1	/	3
Cc1nn(-c2ccccc2)c(N2CCCC2)c1/C=N/NC(=O)c1ccccc1O	2	-1	-1	-3	8	-11
O=C1CCC/C(=N/NC(=O)c2sc3ccccc3c2Cl)C1	36*	-16	16	-71	-71	-108
COc1cc(/C=C2\SC(=O)N(Cc3ccc(Cl)cc3)C2=O)cc([N+](=O)[O-])c1O	-17	-2	0	-4	90*	7
O=C(NCCCCc1ccccc1)C1CCCC1	-4	-3	101*	1	/	1
CN1C[C@@H]2[C@@H]3C(=O)N(Cc4ccccc4)C(=O)[C@@H]3[C@](Cc3ccccc3)(C1=O)N2C(=O)c1ccc(C(C)(C)C)cc1	3	-5	0	-9	/	8
Cc1ccccc1C1=C/C(=C(\SS/C(C(=O)c2ccc(OCC(=O)O)c(Cl)c2Cl)=C2\C=C(c3ccccc3C)SS2)C(=O)c2ccc(OCC(=O)O)c(Cl)c2Cl)SS1	-44	5	100*	-8	/	-14
C=CCN1C=CC(=C/C=C(/C#N)C(=O)OCC)C=C1	123*	-213	-58	i	-310	-130
Cc1nc(NC(=O)COC(=O)C2CC3CCCC(C2)C3=O)c(Cl)cc1Cl (configuration not stated)	-8	-2	0	-7	/	3
O=C(NNC(=O)c1sccc1-n1cccc1)c1cccc(Cl)c1	-4	-4	0	8	67*	1
O=C1NC(=S)S/C1=C\c1ccc(SCc2ccco2)o1	-30	21*	99*	7	-53	50*
Cn1c(NC(=O)CCC2CCCCC2)cc(=O)n(C)c1=O	0	4	0	-2	2	-5
Cc1nnc(N2CCOCC2)c2nn(-c3cccc(Cl)c3)c(C)c12	33*	1	2	-24	-48	-38
Cc1ccc(S(=O)(=O)Nc2nc3ccccc3nc2Nc2cccc(S(=O)(=O)N3CCCC3)c2)cc1	11	5	0	1	56*	-17
CC(=O)OCCCNc1cc(Sc2ccc(C)cc2)c2nonc2c1[N+](=O)[O-]	1	-4	-1	0	-11	-8
CCN(CC)c1ccc2cc(C(C)=O)c(=O)oc2c1	153*	-74	7	i	-198	-186
